# Measured values published in ChEMBL document CHEMBL2218924, “A broad activity screen in support of a chemogenomic map for kinase signalling research and drug discovery” (Biochem J, 2013).
# Tests used:
# [1] = target: T1, Ephrin type-A receptor 3 (Homo sapiens) (UniProt P29320); settings: at 10 µM
# T1 sequence (whole entry): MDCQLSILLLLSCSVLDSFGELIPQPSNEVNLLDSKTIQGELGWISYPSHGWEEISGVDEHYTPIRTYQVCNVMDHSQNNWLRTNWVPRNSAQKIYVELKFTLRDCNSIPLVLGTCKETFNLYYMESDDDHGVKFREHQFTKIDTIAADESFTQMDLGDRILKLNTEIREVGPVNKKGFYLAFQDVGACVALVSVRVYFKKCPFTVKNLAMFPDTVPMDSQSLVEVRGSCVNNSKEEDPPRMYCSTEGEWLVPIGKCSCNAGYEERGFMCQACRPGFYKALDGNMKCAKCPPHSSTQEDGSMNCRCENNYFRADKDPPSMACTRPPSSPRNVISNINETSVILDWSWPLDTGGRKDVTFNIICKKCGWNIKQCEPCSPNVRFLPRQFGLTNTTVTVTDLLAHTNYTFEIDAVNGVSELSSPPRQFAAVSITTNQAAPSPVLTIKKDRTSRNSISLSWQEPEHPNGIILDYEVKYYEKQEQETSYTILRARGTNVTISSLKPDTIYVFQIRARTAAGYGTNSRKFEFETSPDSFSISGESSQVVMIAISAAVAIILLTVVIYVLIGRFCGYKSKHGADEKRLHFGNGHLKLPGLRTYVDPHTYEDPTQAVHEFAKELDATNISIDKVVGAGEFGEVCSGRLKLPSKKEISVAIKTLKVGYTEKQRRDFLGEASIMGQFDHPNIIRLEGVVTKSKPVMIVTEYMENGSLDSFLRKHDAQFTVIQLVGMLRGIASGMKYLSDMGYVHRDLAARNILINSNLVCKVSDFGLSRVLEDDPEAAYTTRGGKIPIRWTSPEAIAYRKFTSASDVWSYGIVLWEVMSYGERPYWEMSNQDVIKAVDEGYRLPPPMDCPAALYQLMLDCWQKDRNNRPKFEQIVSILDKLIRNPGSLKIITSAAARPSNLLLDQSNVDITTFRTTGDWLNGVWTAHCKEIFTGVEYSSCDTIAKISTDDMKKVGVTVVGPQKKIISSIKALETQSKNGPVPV
# [2] = target: Ephrin type-A receptor 7 (Homo sapiens) (UniProt Q15375); settings: at 1 µM
# Chain of Ephrin type-A receptor 7 (Homo sapiens) (Q15375 28-998 limits assumed): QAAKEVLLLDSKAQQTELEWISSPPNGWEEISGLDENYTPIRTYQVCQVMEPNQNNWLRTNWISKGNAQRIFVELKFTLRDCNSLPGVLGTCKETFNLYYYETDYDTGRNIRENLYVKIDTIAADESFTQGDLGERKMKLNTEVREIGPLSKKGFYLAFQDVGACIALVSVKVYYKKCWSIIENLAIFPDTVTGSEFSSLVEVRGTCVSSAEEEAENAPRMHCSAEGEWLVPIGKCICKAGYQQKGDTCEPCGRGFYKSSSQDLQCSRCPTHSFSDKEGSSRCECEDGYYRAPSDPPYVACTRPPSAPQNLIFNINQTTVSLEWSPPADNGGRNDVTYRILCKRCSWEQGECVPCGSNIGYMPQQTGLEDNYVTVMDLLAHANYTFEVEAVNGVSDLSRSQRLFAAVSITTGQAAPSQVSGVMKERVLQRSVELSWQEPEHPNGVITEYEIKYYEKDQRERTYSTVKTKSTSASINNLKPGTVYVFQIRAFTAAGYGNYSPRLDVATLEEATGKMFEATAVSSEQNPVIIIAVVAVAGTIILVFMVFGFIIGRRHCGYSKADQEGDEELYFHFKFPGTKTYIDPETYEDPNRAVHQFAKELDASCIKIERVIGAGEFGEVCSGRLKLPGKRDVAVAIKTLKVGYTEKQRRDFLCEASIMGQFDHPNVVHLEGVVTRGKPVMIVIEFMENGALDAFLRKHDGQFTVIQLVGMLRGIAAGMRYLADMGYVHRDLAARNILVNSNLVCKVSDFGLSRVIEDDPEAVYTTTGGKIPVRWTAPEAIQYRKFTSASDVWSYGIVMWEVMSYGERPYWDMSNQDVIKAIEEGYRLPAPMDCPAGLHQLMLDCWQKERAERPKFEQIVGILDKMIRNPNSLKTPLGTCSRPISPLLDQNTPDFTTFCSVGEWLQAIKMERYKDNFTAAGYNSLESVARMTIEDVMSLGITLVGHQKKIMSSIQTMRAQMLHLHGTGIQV
# [3] = target: Ephrin type-A receptor 7 (Homo sapiens) (UniProt Q15375); settings: at 10 µM
# [4] = target: T2, Ephrin type-A receptor 8 (Homo sapiens) (UniProt P29322); settings: at 1 µM
# T2 sequence (whole entry): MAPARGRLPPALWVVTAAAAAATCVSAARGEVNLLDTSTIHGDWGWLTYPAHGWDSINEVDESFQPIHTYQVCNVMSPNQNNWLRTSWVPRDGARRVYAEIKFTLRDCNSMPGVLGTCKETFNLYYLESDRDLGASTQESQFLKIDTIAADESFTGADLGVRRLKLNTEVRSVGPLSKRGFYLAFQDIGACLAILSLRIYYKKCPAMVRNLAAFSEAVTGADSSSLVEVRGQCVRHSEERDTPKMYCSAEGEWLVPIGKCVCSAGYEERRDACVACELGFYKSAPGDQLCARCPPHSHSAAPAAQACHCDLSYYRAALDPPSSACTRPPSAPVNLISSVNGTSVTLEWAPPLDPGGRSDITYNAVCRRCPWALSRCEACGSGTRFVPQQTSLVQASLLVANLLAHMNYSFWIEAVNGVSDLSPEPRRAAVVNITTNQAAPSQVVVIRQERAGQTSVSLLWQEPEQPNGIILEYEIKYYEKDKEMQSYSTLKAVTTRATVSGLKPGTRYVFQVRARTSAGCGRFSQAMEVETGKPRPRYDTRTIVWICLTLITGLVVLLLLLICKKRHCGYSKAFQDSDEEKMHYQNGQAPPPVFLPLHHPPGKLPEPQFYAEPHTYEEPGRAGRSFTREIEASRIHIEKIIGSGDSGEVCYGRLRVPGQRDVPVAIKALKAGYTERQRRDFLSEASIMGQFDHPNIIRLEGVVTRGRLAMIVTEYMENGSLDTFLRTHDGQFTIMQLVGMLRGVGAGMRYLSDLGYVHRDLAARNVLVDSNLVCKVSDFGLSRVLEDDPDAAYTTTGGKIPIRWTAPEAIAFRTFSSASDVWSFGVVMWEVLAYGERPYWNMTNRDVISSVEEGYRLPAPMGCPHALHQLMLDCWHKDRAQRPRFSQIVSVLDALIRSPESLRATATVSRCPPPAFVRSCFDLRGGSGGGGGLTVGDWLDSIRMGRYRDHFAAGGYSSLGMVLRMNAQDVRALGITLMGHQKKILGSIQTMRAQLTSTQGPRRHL
# [5] = target: T2, Ephrin type-A receptor 8 (Homo sapiens); settings: at 10 µM
# [6] = target: T3, Ephrin type-B receptor 1 (Homo sapiens) (UniProt P54762); settings: at 1 µM
# T3 sequence (whole entry): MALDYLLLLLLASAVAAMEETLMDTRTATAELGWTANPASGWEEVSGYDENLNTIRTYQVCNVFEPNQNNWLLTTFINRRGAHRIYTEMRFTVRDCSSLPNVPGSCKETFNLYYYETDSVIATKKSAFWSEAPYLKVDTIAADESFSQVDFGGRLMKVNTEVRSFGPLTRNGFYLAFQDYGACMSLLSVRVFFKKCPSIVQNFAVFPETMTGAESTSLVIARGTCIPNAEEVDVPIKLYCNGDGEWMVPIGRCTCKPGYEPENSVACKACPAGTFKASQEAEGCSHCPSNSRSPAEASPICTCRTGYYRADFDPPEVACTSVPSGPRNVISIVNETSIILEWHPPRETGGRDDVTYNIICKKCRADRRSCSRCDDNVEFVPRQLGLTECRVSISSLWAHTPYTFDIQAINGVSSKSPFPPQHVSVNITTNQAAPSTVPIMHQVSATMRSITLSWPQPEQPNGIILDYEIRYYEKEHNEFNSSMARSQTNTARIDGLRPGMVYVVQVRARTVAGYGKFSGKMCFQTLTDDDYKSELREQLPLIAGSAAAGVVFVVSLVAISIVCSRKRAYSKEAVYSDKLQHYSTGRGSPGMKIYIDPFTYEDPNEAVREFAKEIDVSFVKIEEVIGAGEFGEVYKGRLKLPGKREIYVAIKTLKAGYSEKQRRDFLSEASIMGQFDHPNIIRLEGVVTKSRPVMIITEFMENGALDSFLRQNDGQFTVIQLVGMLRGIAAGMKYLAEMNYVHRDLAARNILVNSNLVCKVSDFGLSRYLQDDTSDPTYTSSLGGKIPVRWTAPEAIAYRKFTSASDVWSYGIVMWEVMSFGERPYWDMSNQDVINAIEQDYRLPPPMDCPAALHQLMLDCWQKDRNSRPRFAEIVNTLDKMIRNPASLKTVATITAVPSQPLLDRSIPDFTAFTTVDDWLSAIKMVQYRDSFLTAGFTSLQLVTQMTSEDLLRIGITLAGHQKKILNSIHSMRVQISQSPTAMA
# [7] = target: Ephrin type-A receptor 4 (Homo sapiens) (UniProt P54764); settings: at 1 µM
# Chain of Ephrin type-A receptor 4 (Homo sapiens) (P54764 whole entry): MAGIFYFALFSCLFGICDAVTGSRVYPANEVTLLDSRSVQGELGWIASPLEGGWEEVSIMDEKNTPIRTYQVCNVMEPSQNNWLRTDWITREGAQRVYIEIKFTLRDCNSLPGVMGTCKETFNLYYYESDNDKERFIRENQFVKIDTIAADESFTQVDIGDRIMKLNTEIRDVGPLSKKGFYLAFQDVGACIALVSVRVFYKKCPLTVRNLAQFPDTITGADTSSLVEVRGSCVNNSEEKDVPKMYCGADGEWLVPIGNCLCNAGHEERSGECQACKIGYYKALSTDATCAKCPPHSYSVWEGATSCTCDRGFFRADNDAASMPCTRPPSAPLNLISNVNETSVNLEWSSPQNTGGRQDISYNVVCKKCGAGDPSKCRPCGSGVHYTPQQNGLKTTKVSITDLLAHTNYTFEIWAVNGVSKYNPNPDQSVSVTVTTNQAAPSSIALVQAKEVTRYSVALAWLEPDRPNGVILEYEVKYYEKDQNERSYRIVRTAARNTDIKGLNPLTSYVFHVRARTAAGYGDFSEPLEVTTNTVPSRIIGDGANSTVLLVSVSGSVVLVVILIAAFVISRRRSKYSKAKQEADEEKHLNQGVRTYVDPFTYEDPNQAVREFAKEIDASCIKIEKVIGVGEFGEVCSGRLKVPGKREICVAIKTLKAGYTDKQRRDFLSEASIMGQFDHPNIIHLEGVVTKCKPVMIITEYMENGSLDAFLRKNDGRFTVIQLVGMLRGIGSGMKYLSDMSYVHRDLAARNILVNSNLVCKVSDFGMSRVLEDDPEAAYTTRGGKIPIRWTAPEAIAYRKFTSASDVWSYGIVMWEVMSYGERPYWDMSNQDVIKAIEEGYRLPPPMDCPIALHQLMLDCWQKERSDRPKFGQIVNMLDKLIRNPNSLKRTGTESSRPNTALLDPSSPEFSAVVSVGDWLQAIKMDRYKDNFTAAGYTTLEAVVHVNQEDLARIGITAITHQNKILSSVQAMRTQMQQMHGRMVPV
# [8] = target: Ephrin type-A receptor 4 (Homo sapiens) (UniProt P54764); settings: at 10 µM
# [9] = target: Ephrin type-A receptor 5 (Homo sapiens) (UniProt P54756); settings: at 1 µM
# Chain of Ephrin type-A receptor 5 (Homo sapiens) (P54756 whole entry): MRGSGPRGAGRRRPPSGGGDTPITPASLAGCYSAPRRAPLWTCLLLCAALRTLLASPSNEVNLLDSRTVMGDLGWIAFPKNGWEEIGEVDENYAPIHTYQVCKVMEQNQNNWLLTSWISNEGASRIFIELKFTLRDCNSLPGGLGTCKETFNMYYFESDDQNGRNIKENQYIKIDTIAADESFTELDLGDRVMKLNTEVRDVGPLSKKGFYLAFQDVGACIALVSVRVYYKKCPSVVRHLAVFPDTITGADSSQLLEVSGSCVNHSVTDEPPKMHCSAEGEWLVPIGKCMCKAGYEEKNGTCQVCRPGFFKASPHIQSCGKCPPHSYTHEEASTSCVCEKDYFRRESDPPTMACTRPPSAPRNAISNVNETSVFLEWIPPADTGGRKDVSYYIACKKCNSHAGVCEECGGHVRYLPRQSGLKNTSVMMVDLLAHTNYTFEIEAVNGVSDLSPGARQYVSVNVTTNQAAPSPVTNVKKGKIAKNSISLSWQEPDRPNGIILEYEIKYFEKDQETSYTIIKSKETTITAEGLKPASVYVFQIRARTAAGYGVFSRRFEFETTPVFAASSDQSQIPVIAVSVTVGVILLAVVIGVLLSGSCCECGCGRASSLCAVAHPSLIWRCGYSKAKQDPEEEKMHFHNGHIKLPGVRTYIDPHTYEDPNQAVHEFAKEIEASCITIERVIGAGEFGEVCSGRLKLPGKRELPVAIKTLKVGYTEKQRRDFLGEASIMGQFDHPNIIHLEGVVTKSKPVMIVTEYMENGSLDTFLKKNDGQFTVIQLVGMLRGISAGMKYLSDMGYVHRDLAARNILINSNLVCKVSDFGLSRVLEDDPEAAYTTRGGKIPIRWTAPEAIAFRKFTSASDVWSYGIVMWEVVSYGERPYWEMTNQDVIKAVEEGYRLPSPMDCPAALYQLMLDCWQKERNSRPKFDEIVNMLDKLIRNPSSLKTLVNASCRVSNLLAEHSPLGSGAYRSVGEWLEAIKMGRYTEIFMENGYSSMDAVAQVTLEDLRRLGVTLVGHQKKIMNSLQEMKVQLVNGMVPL
# [10] = target: Ephrin type-A receptor 5 (Homo sapiens) (UniProt P54756); settings: at 10 µM
Compound,residual activity [1] [%],residual activity [2] [%],residual activity [3] [%],residual activity [4] [%],residual activity [5] [%],residual activity [6] [%],residual activity [7] [%],residual activity [8] [%],residual activity [9] [%],residual activity [10] [%]
Cc1cc2ncc(-c3ccccc3)nc2cc1C,92,99,93,97,98,106,,,,
Oc1ccc(Nc2nc(-c3ccc(Cl)cc3)cs2)cc1,111,105,102,99,96,108,113,103,112,86
O=C1c2ccccc2-[n+]2ccc3c([nH]c4ccccc43)c21,81,85,79,89,85,85,103,104,116,102
c1ccc(-c2n[nH]cc2-c2ccnc3ccccc23)nc1,78,94,91,95,97,104,,103,109,103
O=[N+]([O-])c1ccc(-c2nc(-c3ccc(F)cc3)c(-c3ccncc3)[nH]2)cc1,90,,101,93,,103,105,107,100,94
O=C1Nc2ccccc2/C1=C1/Nc2ccccc2/C1=N\OCCC(O)CO (configuration not stated),6,58,10,72,32,56,,,59,23
C[C@@H](N)[C@H]1CC[C@H](C(=O)Nc2ccncc2)CC1,97,96,90,105,108,101,95,,84,
CC(=O)O/N=C1\C(=C2\C(=O)Nc3cc(Br)ccc32)Nc2ccccc21,38,100,79,84,77,86,112,84,99,47
CCN(CC)CCCCN1c2ccccc2Oc2ccc(Cl)cc21,97,105,103,98,114,100,116,100,108,113
Cc1cccc(-c2[nH]c(C(C)(C)C)nc2-c2ccc3c(c2)OCO3)n1,96,98,94,99,105,,,,,
COc1ccc(CNc2nc(N(CCO)CCO)nc3c2ncn3C(C)C)cc1,90,92,73,99,88,105,110,110,126,105
c1ccc(-c2n[nH]c3c2oc2ccccc23)cc1,,96,78,,,99,,,,
COc1cc2ncc(-c3ccccc3)nc2cc1OC,,,94,,,,,,,
CCN(CC)C(=O)c1ccc(Nc2nc(OCC3CCCCC3)c3nc[nH]c3n2)cc1,60,71,7,97,64,68,,73,,
Cc1nc(-c2ccccc2)c(-c2ccncc2)o1,77,94,89,65,54,63,109,102,35,29
O=C1NC(=O)c2c1c1c3ccccc3[nH]c1c1[nH]c3cc(Br)ccc3c21,86,99,93,95,88,106,104,92,111,91
Cn1nc2c3c(cccc31)C(=O)c1ccccc1-2,73,95,88,94,81,94,,,110,99
N#CC(C#N)=C(N)/C(C#N)=C/c1ccc(O)cc1,,91,81,,,,,,125,96
Nc1n[nH]c2nnc(-c3c(-c4ccccc4)nn4ccccc34)cc12,93,91,83,91,80,98,104,100,91,94
Cc1cncc2cccc(S(=O)(=O)N3CCCN(C(=O)CN)C[C@H]3C)c12,50,,66,98,85,75,,,,83
N#Cc1cnc2cnc(NCc3cccnc3)cc2c1Nc1ccc(F)c(Cl)c1,72,,,,,100,103,76,56,46
CN(C)CCCn1cc(C2=C(c3c[nH]c4ccccc34)C(=O)NC2=O)c2ccccc21,82,108,87,120,106,,,82,123,103
Cn1cnc2cc3c(Nc4cccc(Br)c4)ncnc3cc21,30,77,39,86,63,70,106,88,82,40
COc1ccc(OC)c2c(=S)c3ccccc3[nH]c12,97,92,89,96,100,97,100,105,101,96
Oc1c2ccccc2c2c3c(cccc13)N=N2,48,80,41,92,76,91,105,106,115,63
Cc1cc(Nc2nc(-c3ccccc3)nc3ccccc23)n[nH]1,8,50,6,,68,,,73,,33
Oc1ccc(-c2nc(-c3ccc(F)cc3)c(-c3ccncc3)[nH]2)cc1,81,103,58,93,45,115,117,87,103,56
CC[n+]1c(/C=C/N(C)c2ccccc2)n(-c2ccccc2)c2ccc(-c3nc4ccccc4s3)cc21,92,108,96,114,,103,106,85,120,110
O=Nc1c(-c2c(O)[nH]c3ccccc23)[nH]c2ccccc12,9,70,15,84,43,59,96,83,59,9
